MazF activator = activators of E. coli MazEF toxin-antitoxin RNase, primary screen, biochemical, fluorescence, uHTS. Endoribonuclease toxin MazF (Escherichia coli (strain K12)), P0AE70. FAM/BHQ RNA-DNA oligo cleavage fluorescence, 5 h. activation, % at 20 µM. 0.32% of 350,000 active. AID 504720, 2011; in the data active means activation above about 50%
Target sequence (P0AE70 whole entry, looked up): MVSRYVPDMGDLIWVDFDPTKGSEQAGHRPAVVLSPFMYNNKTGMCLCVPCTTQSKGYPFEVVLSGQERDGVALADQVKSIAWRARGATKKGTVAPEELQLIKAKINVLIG
Anthrax LF inh2 = Bacillus anthracis LF protease inhibitors, primary screen, biochemical, multiplex microsphere, MLPCN library; inhibition, % at 10 µM; Lethal factor (Bacillus anthracis), P15917; 0.12% of 360,000 active; multiplex microsphere protease cleavage assay
BoNT A protease = BoNT/A light chain protease inhibitors, primary screen, biochemical, flow cytometry, MLPCN library; inhibition, % at 10 µM; Botulinum neurotoxin type A light chain protease (Clostridium botulinum A str. ATCC 3502); 0.17% of 360,000 active; multiplex microsphere protease substrate cleavage
Autofluor counter = flagged as autofluorescent in microsphere protease counterscreen; 3.1% of 360,000 active; compound autofluorescence counterscreen, microsphere flow cytometry; active compounds read high; fluorescence intensity (no concentration beside the values); in the data active means fluorescence intensity above about 16000; inconclusive means no clear call, values can overlap the other calls
BoNT F protease = BoNT/F light chain protease inhibitors, primary screen, biochemical, flow cytometry, MLPCN library | Multiplex microsphere protease cleavage assay | 0.22% of 360,000 active | inhibition, % at 10 µM; in the data active means inhibition above about 35%, passing the limit was not always enough; inconclusive means no clear call, values can overlap the other calls
BoNT-A LC CP1 = BoNT/A light chain protease inhibitors, confirmation, biochemical, flow cytometry, cherry pick 1. inhibition, % at 10 µM. AID 602139, 2011. multiplex microsphere protease assay. 3% of 720 active. shares compounds with BoNT F protease; in the data active means inhibition above about 32%
BoNT-F LC CP1 = BoNT/F light chain protease inhibitors, confirmation, biochemical, flow cytometry, cherry pick 1 | inhibition, % at 10 µM | 720 tested, under 10 active | shares compounds with BoNT F protease | multiplex microsphere protease cleavage assay; call rule not given here
LF protease CP1 = Bacillus anthracis LF protease inhibitors, confirmation, biochemical, multiplex microsphere, cherry pick 1 | inhibition, % at 10 µM | shares compounds with BoNT F protease | AID 602142, 2011 | 720 tested, under 10 active | multiplex microsphere protease cleavage assay; call rule not given here
Each line names hits and unclear results; the compound was inactive in the other large screens (follow-up assays come after a bar, where shown). Most compounds without a hit are left out; they make up all but 3.6% or so of the library. Unless noted, no stated cut-off is given here; in the data, active means inhibition above about 30%; inconclusive means no clear call, values can overlap the other calls; inactive means below that.

CCOC(=O)C1CCN(C2CCN(C(=O)c3oc4c(C)c(C)ccc4c3C)CC2)CC1	none
CCOc1ccc(NC(=O)c2ccc(Cl)c(NC(=O)c3ccco3)c2)cc1	BoNT F protease 38 | BoNT-A LC CP1 inactive | BoNT-F LC CP1 inactive | LF protease CP1 inactive
CCOC(=O)CSc1nc2sc3c(c2c(=O)n1-c1ccc(OCC)cc1)CCN(C)C3	BoNT A protease 53 | BoNT-A LC CP1 inactive | BoNT-F LC CP1 inactive | LF protease CP1 inactive
Cc1ccc(N2C(=O)N(CC(=O)NCc3ccc(Cl)cc3)C(=O)C2C)cc1 (centres undefined)	none
Cn1c(SCc2ccc([N+](=O)[O-])cc2)nnc1-c1cccnc1	none
COCCCn1c(SCc2cc(=O)[nH]c3ccccc23)nnc1-c1ccco1	none
COc1ccc(C(=O)N2CCCC(CCC(=O)NCc3ccc(F)c(F)c3)C2)o1 (centres undefined)	none
Cc1ccc(NC(=O)c2ccc(NCCN)c([N+](=O)[O-])c2)cc1	none
Cc1cc(C)c2cc(CN(CCN3CCCC3)C(=O)Nc3ccc(F)cc3)c(=O)[nH]c2c1	BoNT F protease 62 | BoNT-A LC CP1 inactive | BoNT-F LC CP1 inactive | LF protease CP1 inactive
CC(=O)CSc1nnc(-c2ccc(S(=O)(=O)N3CCCC3)cc2)n1C	Anthrax LF inh2 31 | BoNT-A LC CP1 inactive | BoNT-F LC CP1 inactive | LF protease CP1 inactive
Cc1ccc(OCC2Cn3c(nc4c3c(=O)[nH]c(=O)n4C)O2)cc1C (centres undefined)	Anthrax LF inh2 31 | BoNT-A LC CP1 inactive | BoNT-F LC CP1 inactive | LF protease CP1 inactive
Nc1nn(S(=O)(=O)c2ccccc2)cc1-c1cccc([N+](=O)[O-])c1	none
Cc1nn(C)cc1S(=O)(=O)N1CCCCC1C (centres undefined)	none
NC(=O)c1ccc(Br)c(S(=O)(=O)N2CCCCC2)c1	BoNT A protease 35, BoNT F protease 42 | BoNT-A LC CP1 inactive | BoNT-F LC CP1 inactive | LF protease CP1 inactive
Clc1ccccc1N1CCN(Cc2ccco2)CC1	BoNT F protease 50 | BoNT-A LC CP1 inactive | BoNT-F LC CP1 inactive | LF protease CP1 inactive
COC(=O)Cn1c2ccc(OC)cc2c2nc(C)sc21	none (no result: Anthrax LF inh2, BoNT A protease, Autofluor counter, BoNT F protease)
O=[N+]([O-])c1ccc(Sc2cccc3cccnc23)c2cccnc12	Anthrax LF inh2 30.4 | BoNT-A LC CP1 inactive | BoNT-F LC CP1 inactive | LF protease CP1 inactive
COC(=O)Nc1nnc(/C=C/c2ccccc2)s1	none
O=C(NCc1cccs1)C1CCN(c2nccs2)CC1	none
CCc1ccc(OCCCC(=O)Nc2ccc(N3CCCCC3)cc2)cc1	BoNT F protease 40 | BoNT-A LC CP1 inactive | BoNT-F LC CP1 inactive | LF protease CP1 inactive
Cc1cc2c(sc3c(C)ccc(C)c32)c(C)n1	BoNT F protease inconclusive | BoNT-A LC CP1 inactive | BoNT-F LC CP1 inactive | LF protease CP1 inactive
O=C(Cc1n[nH]c(=O)c2ccccc12)Nc1cc(Cl)ccc1-n1cncn1	none
CCOC(=O)c1ccc(-c2ccc(/C=N/NC(=O)c3cncc(Br)c3)o2)cc1	BoNT F protease inconclusive
O=c1c(/C=C(\O)c2ccccc2)nc2ccccc2n1-c1ccccc1	Anthrax LF inh2 41, BoNT A protease 61, Autofluor counter 17938, BoNT F protease active | BoNT-A LC CP1 40 | BoNT-F LC CP1 36 | LF protease CP1 32
O=C(Cn1ncc2c([nH]c3ccccc32)c1=O)NCCCN1CCN(c2ccccc2)CC1	none
CC1(C)CC(=O)c2cnc(N3CCc4ccccc43)nc2C1	none (no result: Anthrax LF inh2, BoNT A protease, Autofluor counter, BoNT F protease)
CCOc1cc(N2CCOCC2)c(OCC)cc1NC(=O)CN1C(=O)NC2(CCCCC2C)C1=O (centres undefined)	none
Cc1ccc([C@H]2C[C@H](O)[C@@H](n3cc(C4CC4)nn3)CN2C(=O)c2cccs2)cc1	none
CN(CCOc1ccccc1)C(=O)c1cc([N+](=O)[O-])cc([N+](=O)[O-])c1	BoNT F protease 42.3 | BoNT-A LC CP1 inactive | BoNT-F LC CP1 inactive | LF protease CP1 inactive
CCc1cc[n+](C(C(=S)Nc2cccc(C)c2)=C([O-])c2ccc(C)c([N+](=O)[O-])c2)cc1	none
Cc1ccc(OCC(=O)Nc2cc(C(C)(C)C)on2)cc1C	none
O=c1[nH]c(/C=C\c2ccccc2F)nc(O)c1[N+](=O)[O-]	none
CCc1nc2ccc(C(=O)NCCCN3CCN(c4ccccc4F)CC3)cc2nc1CC	none
NC(=O)c1ccc(NCC2CCCO2)c([N+](=O)[O-])c1 (centres undefined)	none
O=C(Nc1ccccc1)OC1CCCCc2cccnc21 (centres undefined)	Anthrax LF inh2 30, BoNT A protease inconclusive, BoNT F protease inconclusive | BoNT-A LC CP1 inactive | BoNT-F LC CP1 inactive | LF protease CP1 inactive
COc1ncnc2c1ncn2CCCNCc1ccccn1	none
COc1ccc2c(c1)CCCN2S(=O)(=O)c1ccc(Cl)cc1	Anthrax LF inh2 37.3 | BoNT-A LC CP1 inactive | BoNT-F LC CP1 inactive | LF protease CP1 inactive
CCN(CC)C(=O)c1ccc(S(=O)(=O)c2ccccc2)cc1	BoNT F protease 43.1 | BoNT-A LC CP1 inactive | BoNT-F LC CP1 inactive | LF protease CP1 inactive
COCC(C)NC(=O)c1ccc2nc(-c3ccccc3)c(-c3ccccc3)nc2c1 (centres undefined)	BoNT F protease inconclusive
O=C(Oc1c(-c2ccccc2)c(=O)n2c3c(cccc13)CC2)c1ccc(F)cc1	Anthrax LF inh2 36.9, BoNT A protease inconclusive, BoNT F protease inconclusive | BoNT-A LC CP1 inactive | BoNT-F LC CP1 inactive | LF protease CP1 inactive
c1ccc(NC(=NCc2ccco2)c2ccccc2)cc1	none
O=C(O)c1cc(-c2ccccc2)c(N2CCOCC2)s1	Anthrax LF inh2 69.2, BoNT A protease 84.4 | BoNT-A LC CP1 inactive | BoNT-F LC CP1 inactive | LF protease CP1 inactive
C=CCN(CC=C)Cc1c(C)[nH]c2c(C)c(C)ccc2c1=O	none
CN(CC(=O)Nc1cccc(F)c1)CC(=O)N1CCc2ccccc21	none
CCn1nc(-c2ccccc2)c2nc3ccccc3nc21	MazF activator 786.4, Anthrax LF inh2 42.8, BoNT A protease 66.9, BoNT F protease 38.0 | BoNT-A LC CP1 inactive | BoNT-F LC CP1 inactive | LF protease CP1 inactive
COc1ccccc1CN1C[C@@H]2C[C@@H](c3cccc(C)c3)N3CCC[C@@]23C1=O	none
Cc1cccc(N(CC(=O)N2CCCC2)S(C)(=O)=O)c1	none
CCc1ccc(C(=O)CN2C(=O)C(C)N(c3ccc(C)cc3)C2=O)cc1 (centres undefined)	BoNT F protease 49.9 | BoNT-A LC CP1 inactive | BoNT-F LC CP1 inactive | LF protease CP1 inactive

High-throughput results as filed in PubChem BioAssay.
